Shown is part of a subset that was picked to be rich in hits.
SARS PLpro yeast = inhibitors of SARS-CoV papain-like protease in yeast; S. cerevisiae expressing SARS-CoV PLpro, growth rescue; Potency, µM (doses to about 32.9 µM), most hits filed as activators; AID 485353; actives 0.19% (n = 330,000); calls by dose curve; also: nearly all actives have a fitted effect of over 55% in size
AmpC no deterg = blocks E. coli AmpC beta-lactamase in detergent-free assay. P00811. AmpC nitrocefin hydrolysis, absorbance 480 nm, 0.0001% Triton. Potency, µM (series often up to 57.1 µM), most hits filed as inhibitors. actives 0.52% (n = 330,000); also: nearly all actives have a fitted effect of over 20% in size
Target sequence (P00811 whole entry, looked up): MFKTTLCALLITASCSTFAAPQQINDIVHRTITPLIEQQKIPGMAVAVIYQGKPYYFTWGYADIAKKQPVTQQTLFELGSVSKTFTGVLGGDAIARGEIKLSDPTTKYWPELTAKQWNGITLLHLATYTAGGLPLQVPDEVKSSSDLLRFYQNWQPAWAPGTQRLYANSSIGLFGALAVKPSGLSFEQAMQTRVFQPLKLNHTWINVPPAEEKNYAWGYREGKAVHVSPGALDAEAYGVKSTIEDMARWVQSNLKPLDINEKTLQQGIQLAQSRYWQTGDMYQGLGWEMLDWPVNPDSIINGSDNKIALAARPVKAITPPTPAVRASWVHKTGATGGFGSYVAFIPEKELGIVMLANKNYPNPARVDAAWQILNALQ
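20 mM phosphate pH 7.0 + 0.01% (detergent screen) or 0.0001% Triton X-100; 5.3 nM AmpC reagent; cpd preinc 15 min RT; nitrocefin (800 uM stock) to start; A480 q20 s × 4 min; Activity was normalised to no-enzyme and no-compound control wells.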
Shiga toxin inh = blocks Shiga toxin action in Vero cells; Vero cells, Shiga toxin protein synthesis inhibition reporter; inhibition, % at 38.7 µM; actives 9.2% (n = 290,000); in the data active = inhibition mostly above about 28%, no sharp cut-off; inactive = mostly below about 43%
Cycloheximide cs = affects cycloheximide protein synthesis inhibition readout, counter-screen | max response, % | actives 12% (n = 300,000) | cell reporter, cycloheximide protein synthesis inhibition counterscreen; in the data active = max response mostly above about 13%, no sharp cut-off; inactive = mostly below about 14%; also: read at 38.3 µM for the half of the compounds with a filed dose
AMA1-RON2 inh = disrupts binding of P. falciparum AMA1 to RON2 | actives 0.2% (n = 360,000) | Potency, µM (highest dose often 58.2 µM), most hits filed as inhibitors | AID 720542 | AlphaScreen AMA1-biotinylated RON2 peptide binding; also: nearly all actives have a fitted effect of over 45% in size
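AMA1 (3D7) with his tag at 25 nM final met compounds first, then biotinylated RON2 peptide at 25 nM; detection used donor plus acceptor beads, 10 µg/mL apiece, read by AlphaScreen after 30 min at room temperature.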
AmpC detergent = AmpC beta-lactamase inhibition with detergent present; P00811; AmpC hydrolysis of nitrocefin, absorbance 480 nm, 0.01% Triton; Potency, µM (highest dose often 114 µM), hits mostly inhibitors; actives 0.041% (n = 370,000); also: nearly all actives have a fitted effect of over 25% in size
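20 mM phosphate pH 7.0 + 0.01% (detergent screen) or 0.0001% Triton X-100; 5.3 nM AmpC reagent; cpd preinc 15 min RT; nitrocefin (800 uM stock) to start; A480 q20 s × 4 min; Activity was normalised to no-enzyme and no-compound control wells.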
Hits are given with their value; n = inactive; u = inconclusive; x = no result shown; [ ] = another dose, or the depositor's remark. Unless noted, calls follow the shape of the dose curve; as a rule, active = well fitted curve in the direction sought with a large enough effect; inconclusive = small, poorly fitted or top-dose-only effect, or another doubt; inactive = no such curve, though single readings can be large; an effect the other way counts as inactive or inconclusive.

SMILES	SARS PLpro yeast	AmpC no deterg	Shiga toxin inh	Cycloheximide cs	AMA1-RON2 inh	AmpC detergent
Cc1ccc(NC(=O)Cn2c(=O)n(CCC(=O)NCCc3ccccc3)c(=O)c3ccccc32)cc1	x	x	x	x	x	n
CC(=O)Nc1ccc(N(CC(=O)NC2CCCC2)C(=O)CCC(=O)Nc2cc(C)on2)cc1	n	n	n	n	n	u
COc1ccc(C)cc1NC(=O)c1ccc(NS(=O)(=O)c2cccc3cccnc23)cc1	n	n	n	n	n	n
Cc1cccc(N=Nc2c(N)n[nH]c2-c2ccc(Cl)cc2)c1	n	n	n	n	n	n
O=[N+]([O-])c1cccc(OCc2cn3cccnc3n2)c1	n	n	n	20.4	n	n
O=C(/C=C\c1ccco1)NC(=S)Nc1ccccc1O	n	n	64	34	n	n
COc1cc(/C=N/NS(=O)(=O)c2ccc3ccccc3c2)ccc1OCc1ccc(C(=O)O)cc1	n	n	118.8	63.1	n	n
C=CCn1c(O)c(C(CC)=NCCc2ccccc2)c(=O)[nH]c1=O	n	n	n	n	n	n
CC(C)CNC(=O)C1(C)CCCN1Cc1ccccc1OC(F)F (stereo not drawn)	x	x	x	x	n	x
N/C(=N\OCc1ccc([N+](=O)[O-])cc1)c1ccncc1	n	n	57.7	27.3	n	n
CN1CCc2nc(SCC(=O)OC(C)(C)C)c(C#N)cc2C1	n	n	79	35	n	u
Cc1ccccc1N(CC(=O)NC(C)(C)C)C(=O)CS(=O)CC(=O)Nc1ccc2c(c1)OCO2 (stereo not drawn)	n	n	n	n	n	n
CC(C)c1ccc(NC(=O)CCCC(=O)NCCc2ccccc2)cc1	n	n	n	n	n	u
CC(=O)OCc1c(-c2ccccc2)c2cc([N+](=O)[O-])ccc2n1C	n	n	n	n	n	n
Cc1cccc(NC(=O)CCSc2ccccn2)c1	n	n	74	75	n	n
O=C(CSc1nnc2ccccn12)N1CCOCC1	n	n	n	n	n	n
C[n+]1cc[nH]c1SCC(=O)c1ccc(Cl)cc1	n	n	n	31	u	n
O=C(COc1ccccc1)Nc1nnc(-c2ccc3c(c2)CCCC3)o1	u	10µM	n	n	n	u
Cc1[nH]n(-c2ccccc2)c(=O)c1/C=N/NC(=O)c1cccc([N+](=O)[O-])c1	n	n	n	n	u	n
O=CC1=C(c2ccccc2)Oc2ccccc2O1	n	n	93.7	38.3	n	u
CCc1ccc(NC(=O)C(=O)N/N=C(\C)CC(=O)Nc2ccccn2)cc1	n	n	48	36	n	n
CCN(Cc1ccccc1)C(=S)Nc1cc(C(=O)OC)ccc1C(=O)OC	n	n	n	n	n	n
O=C(Cc1cccs1)Nc1nc2c(s1)CCCC2	n	n	132	54	n	n
CCOC(=O)c1ccc(Nc2ncnc3nc[nH]c23)cc1	n	n	43.9	22.4	n	u
CC(=O)Nc1sc2c(c1C(c1ccncc1)N1CCOCC1)CCCC2 (stereo not drawn)	n	n	n	n	n	n
SMILES	SARS PLpro yeast	AmpC no deterg	Shiga toxin inh	Cycloheximide cs	AMA1-RON2 inh	AmpC detergent
Cc1cc(C(=O)NN=Cc2ccc(OC(=O)c3ccco3)cc2)c(C)o1	n	n	x	x	n	x
N#Cc1cc2cc3c(cc2nc1SCC(=O)OC1CCCCC1)OCO3	n	n	n	n	n	n
O=C(Nc1cccc(C(=O)O)c1)Nc1ccc2c(c1)OCO2	n	n	36.1	29.7	n	u
O=C(CSc1nnc(NC(=O)c2ccco2)s1)NCc1ccc2c(c1)OCO2	n	n	n	n	n	n
COc1cccc(CSc2nnc(-c3ccncc3)n2N)c1	n	n	n	n	n	n
COc1ccc(NC(=O)c2ccc(NC(=O)c3nc4nccc(C)n4n3)cc2)cc1	n	n	x	x	n	x
COCCNC(=O)c1cc(Sc2nnc(C)s2)nc2ccccc12	n	n	n	n	x	n
O=C(Nc1ccc(SC(F)F)cc1)c1ccccc1F	n	n	92	45	n	n
CCC(C)(C)NC(=O)CN(C(=O)c1snc(C(N)=O)c1N)c1ccc2nc(C)sc2c1	n	n	n	n	n	n
COc1ccc2c(c1O)C(=O)c1ccccc1C2=O	n	n	n	n	x	n
COC(=O)c1cccc(NC(=O)CSCc2ccccc2)c1	n	n	n	19.0	n	u

Screens from PubChem BioAssay.
